Data from PubChem BioAssay AID2018 (Sanford-Burnham Center for Chemical Genomics, 2009).
Out of some 1,200 compounds screened, about 600 (50%) were called active. Cut-off read from the data, not from the text of the source: active = inhibition above about 42%; inactive = the rest. So high a share suggests a set chosen from earlier hits. This is one part of the list. Entries with a potency or affinity are not part of this list.

Each molecule was assayed against SUMO-conjugating enzyme UBC9 (Homo sapiens) (UniProt P63279) (assay: blockers of UBC9-mediated SUMO conjugation – biochemical, AlphaScreen, SUMOylation inhibitor project, confirmation (AID 2018)). Details: AlphaScreen in vitro SUMOylation assay; at 35 µM; active compounds read high.
SUMO-conjugating enzyme UBC9 (Homo sapiens), sequence (P63279 whole entry, looked up): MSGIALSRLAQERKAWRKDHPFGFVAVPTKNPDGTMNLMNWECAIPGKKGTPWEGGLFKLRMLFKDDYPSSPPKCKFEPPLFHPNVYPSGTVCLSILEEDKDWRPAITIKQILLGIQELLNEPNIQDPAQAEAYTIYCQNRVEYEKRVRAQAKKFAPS
For `COc1ccc(CCNC(=O)c2ccc3nc(-c4ccco4)c(-c4ccco4)nc3c2)cc1OC`, the inhibition was 73.3% (active). In the case of `O=C(CC1Nc2cccc3cccc(c23)NC1=O)Nc1ccccc1` (stereo not drawn), the inhibition is reported as 30.7% (inactive). For `Fc1ccc(-c2ccnc3nc(N4CCOCC4)nn23)cc1`, the inhibition was -6.1% (inactive). With `Nc1ccc2c(c1)sc1ccccc12` the inhibition was 20.5% (inactive). `CCOc1ccc(/C=N/NC(=O)c2cc(-c3ccco3)nc3ccccc23)cc1` was tested, and the inhibition was -1.6% (inactive). `Cc1ccc(/C=c2\sc3nc(-c4ccco4)nn3c2=O)o1` was tested, and the inhibition was 83.3% (active). For `Cc1cccc(N(C)C(=O)c2cc3c(=O)[nH]c4ccc(C)cc4c3s2)c1`, the inhibition was 37.8% (inactive). With `Cc1ccc(-n2c(SCC(=O)Nc3ccc4c5c(cccc35)CC4)nc(O)cc2=O)cc1` the inhibition was 30.4% (inactive). In the case of `Oc1cccc2c(NC(=S)Nc3ccc(SC(F)F)cc3)cccc12`, the inhibition is reported as 36.5% (inactive). In the case of `CCCCn1c(NC(C)=O)c(C#N)c2nc3ccccc3nc21`, the inhibition is reported as 15.5% (inactive). For `CC(=O)c1ccc2c(c1)C1C=CCC1C(C(=O)O)N2` (stereo not drawn), the inhibition was 101% (active). With `NNC(=O)c1oc2nc(-c3cccs3)cc(-c3ccco3)c2c1N` the inhibition was 43.3% (active). `COc1ccccc1C(=O)Nc1sc2c(c1C(=O)NCc1ccco1)CCCC2` was tested, and the inhibition was 35.7% (inactive). With `Oc1ccc2ccccc2c1C=NCc1cn2ccsc2n1` the inhibition was 42.5% (active). `Cc1ccccc1S(=O)(=O)Nc1nc2ccccc2nc1N1CCc2ccccc2C1` was tested, and the inhibition was -43.2% (inactive). `S=C(NCc1ccc2c(c1)OCO2)Nc1ccc2nsnc2c1` was tested, and the inhibition was 25.4% (inactive). For `COc1ccccc1C1Nc2cccc3cccc(c23)N1`, the inhibition was 77.6% (active). With `S=C(Nc1ccc2nsnc2c1)N1CCCC1` the inhibition was 17.9% (inactive). `N#Cc1ccc(-c2csc(NC(=O)/C=C/c3cccs3)n2)cc1` was tested, and the inhibition was 3.9% (inactive). With `N#C/C(=C/c1ccc(-c2ccccc2)o1)c1nc(-c2cccs2)cs1` the inhibition was -4.5% (inactive). In the case of `CCc1ccccc1NC(=O)Nc1cccn(Cc2ccccc2F)c1=O`, the inhibition is reported as 2.6% (inactive). In the case of `CC(=O)c1ccc(N2CCN(C(=O)c3cccs3)C(C)C2)c(F)c1` (stereo not drawn), the inhibition is reported as 14.2% (inactive). `O=C1N=c2ccccc2=C1c1sc(Nc2ccc(O)cc2)nc1O` was tested, and the inhibition was 93.5% (active). For `Oc1ccc(N=Cc2c(O)ccc3ccccc23)cc1`, the inhibition was 21.9% (inactive). `O=C(N/N=C/c1cc(Cl)cc([N+](=O)[O-])c1O)c1ccccc1NS(=O)(=O)c1cccs1` was tested, and the inhibition was 101% (active). With `Cn1c(NNC(=O)c2c(F)cccc2F)cc(=O)n(C)c1=O` the inhibition was 42.1% (active). With `O=C(c1cccn2c(=O)c3cc(Cl)ccc3nc12)N1CCOCC1` the inhibition was 5.9% (inactive). In the case of `Oc1oc(-c2ccccc2)nc1C=Nc1cccc2ccccc12`, the inhibition is reported as -77.5% (inactive). In the case of `N#Cc1c(N)n(-c2cccc(C(=O)O)c2)c2nc3ccccc3nc12`, the inhibition is reported as 43% (active). `COC(=O)c1ccccc1NC1=C/C(=N\S(=O)(=O)c2cccs2)c2ccccc2C1=O` was tested, and the inhibition was 102% (active). For `Cc1ccccc1N=Cc1cccc(O)c1O`, the inhibition was 33.2% (inactive). With `Cc1c2c(=O)n(-c3nc4ccccc4s3)nc-2cc(O)n1Cc1ccccc1` the inhibition was 20.5% (inactive). For `Cn1c(C(=O)NCC2CCCO2)cc2c(=O)n3ccccc3nc21` (stereo not drawn), the inhibition was -2.8% (inactive). For `Clc1ccc(-c2nnc3c4ccccc4nc(N4CCOCC4)n23)cc1Cl`, the inhibition was 4% (inactive). `COc1ccc(NC(=S)Nc2cccc3ccccc23)cc1OC` was tested, and the inhibition was 10.7% (inactive). In the case of `Nc1ccc2nn(-c3ccccc3)nc2c1`, the inhibition is reported as 68.1% (active). `O=c1c2ccccc2nc2n1CCC2` was tested, and the inhibition was 97.9% (active). `COc1cc(OC)c(C2Nc3cccc4cccc(c34)N2)c(OC)c1` was tested, and the inhibition was 91.3% (active). With `Cc1[nH][nH]c(=O)c1C(c1c(C)[nH][nH]c1=O)c1cn(Cc2ccc(F)cc2)c2ccccc12` the inhibition was 50.9% (active). For `CCN(CC)CCNS(=O)(=O)c1ccc2c3c(cccc13)C(=O)N2`, the inhibition was -8.8% (inactive). With `CCN(CC(=O)c1c(N)n(C)c(=O)n(C)c1=O)c1cccc2ccccc12` the inhibition was -12.9% (inactive). In the case of `O=C(O)c1cc(-c2ccco2)nn1-c1ccc(Cl)cc1`, the inhibition is reported as 54.7% (active). For `Oc1ccc(Br)cc1CNc1cccc2cccnc12`, the inhibition was 61.8% (active). In the case of `Oc1c(C=Nc2cccc3nsnc23)ccc2ccccc12`, the inhibition is reported as 98% (active). With `O=C(Cc1cc(=O)[nH][nH]1)N/N=C/c1cccc2ccccc12` the inhibition was 47.2% (active). With `Cc1cc(C)cc(Oc2coc3c(CN(C)C)c(O)ccc3c2=O)c1` the inhibition was 10.6% (inactive). With `O=C(N/N=C/c1ccc(N2CCOCC2)cc1)c1ccccc1NS(=O)(=O)c1cccs1` the inhibition was 17.4% (inactive). In the case of `COc1ccc(NC(=S)Nc2ccc3nccnc3c2)cc1`, the inhibition is reported as 8.4% (inactive). For `CC(O)C(=O)N/N=C/c1cccc(Cl)c1Cl` (stereo not drawn), the inhibition was -34.7% (inactive). With `O=S(=O)(Nc1cc2nc3ccccc3nc2n1Cc1ccccc1)c1ccc(Cl)cc1` the inhibition was 102% (active). `CCOC(=O)COc1nc(-c2ccco2)cc(-c2ccco2)c1C#N` was tested, and the inhibition was -28.4% (inactive). `COC(=O)c1cc2c(C)[nH]c(C)c2cc(C(=O)OC)c1=O` was tested, and the inhibition was 13.6% (inactive). With `COc1ccc(OC)c2c1C(=O)c1ccccc1C2=O` the inhibition was 44% (active). In the case of `COc1ccccc1NC(=O)CSc1ccc2nnc(-c3ccccn3)n2n1`, the inhibition is reported as 14.2% (inactive). `O=[N+]([O-])c1cccc2cn[nH]c12` was tested, and the inhibition was -0.5% (inactive). For `Nc1ccccc1NC1=CC(=O)CC(c2ccco2)C1` (stereo not drawn), the inhibition was 18.4% (inactive). In the case of `COc1ccccc1CCNC(=O)CSc1ccc(-c2ccco2)nn1`, the inhibition is reported as 19% (inactive). In the case of `CCC(=O)OCCNc1cc(Sc2nc3ccccc3s2)c2nonc2c1[N+](=O)[O-]`, the inhibition is reported as 46.1% (active). For `Cc1ccc(NC(=S)Nc2cccc3cnccc23)cc1C`, the inhibition was 31.1% (inactive). In the case of `COc1ccc(CNC(=O)c2c(C)oc3c2C(=O)c2ccccc2C3=O)cc1`, the inhibition is reported as 49.7% (active). In the case of `Cc1cc2c(NC(=O)Nc3ccc(F)cc3)cccc2nn1`, the inhibition is reported as 10.5% (inactive). With `NCCc1ccc(O)c(O)c1` the inhibition was -6.3% (inactive). `O=C(NCc1ccccc1)Nc1cccn(Cc2ccccc2)c1=O` was tested, and the inhibition was 3.6% (inactive).
